# “And” between values parts separate entries of the source, which are not always exact repeats. Identical values can stand only once. Results filed as inconclusive are left out. Entries that show only a call come without a potency. The source made the active and inactive calls. Calls follow the shape of the dose curve; as a rule, active = well fitted inhibition curve with a large enough effect; inconclusive = small, poorly fitted or top-dose-only effect; inactive = no such curve, though single readings can be large or run the other way.
# Experiment: Primary qHTS for inhibitors of nuclear receptor binding SET domain protein 2 (NSD2) in an RCH-ACV wild type WT cells (2C) (AID 1645877); also: nearly all actives have a fitted effect of over 70% in size
# Details: RCH-ACV (leukaemia line) NSD2 WT (2C) viability, CellTiter-Glo, 72 h; series mostly up to 44.9 µM
# Source text: Assay Provider: Jonathan D. Licht, MD
# University of Florida College of Medicine, Gainesville, FL
# Mutations in epigenetic regulators are common in relapsed pediatric acute lymphoblastic leukemia (ALL). Here, we uncovered the mechanism underlying the relapse of ALL driven by an activating mutation of the NSD2 histone methyltransferase (p.E1099K). […] Correction of this mutation restored glucocorticoid sensitivity. The transcriptional response to glucocorticoids was blocked in NSD2 mutant cells due to depressed glucocorticoid receptor (GR) levels and the failure of glucocorticoids to autoactivate GR expression. […] Pre-treatment of NSD2 p.E1099K cell lines and PDX samples with PRC2 inhibitors reversed glucocorticoid resistance in vitro and in vivo.
# High-throughput drug screening of isogenic RCH-ACV cell lines was performed at the National Center for Advancing Translational Science (NCATS), National Institutes of Health as previously described (1). Briefly, isogenic RCH-ACV NSD2 p.E1099K mutant (9B) and WT cells (2C) were plated at 500 cells/well in a 1536-well plate with a 72-hour incubation with compounds prior to addition of CellTiter-Glo to assess cell viability. NCATS libraries screened include: NPC, MIPE 5.0, Kinase and NPACT. To determine compound activity in the qHTS assay, the concentration-response data for each sample was plotted and modeled by a four-parameter logistic fit yielding IC50 and efficacy (maximal response) values. The area under the curve (AUC) of the dose-response curve ensures both efficacy (magnitude of cell killing) and potency (concentration that elicits cell killing) are accounted for in the analysis of activity.
# 1. Tobie D Lee, Olivia W Lee, Kyle R Brimacombe, Lu Chen, Rajarshi Guha, Sabrina Lusvarghi, Bethilehem G Tebase, Carleen Klumpp-Thomas, Robert W Robey, Suresh V Ambudkar, Min Shen, Michael M Gottesman, Matthew D Hall. A High-Throughput Screen of a Library of Therapeutics Identifies Cytotoxic Substrates of P-glycoprotein. Mol Pharmacol. 2019, Nov;96(5):629-640.
# Potency is read from the fitted curve at half-maximal effect.
row,SMILES,Potency
1,CCOC(=O)Nc1cc(-c2ccc(C)c(NS(C)(=O)=O)c2)nn2c(C)nnc12,0.515 µM (active)
2,CC(O)(CC(=O)O)CC(=O)OCc1ccc(O[C@@H]2O[C@H](CO)[C@@H](O)[C@H](O)[C@H]2O)cc1 (stereo not given in full),inactive
3,C=CC(C)(C)C12C=C(OC)C(=O)N3C(C(C)C)C(=O)NC31N(OC)c1ccccc12 (stereo not given),inactive
4,COc1ccc(N2CCOCC2)c2sc(NC(=O)N3CCC(C)(O)CC3)nc12,inactive
5,CC1(C)CC[C@]2(C(=O)O[C@@H]3O[C@H](CO)[C@@H](O)[C@H](O)[C@H]3O)CC[C@]3(C)C(=CCC4[C@@]5(C)C[C@@H](O)[C@H](O)[C@](C)(C=O)C5CC[C@]43C)[C@@H]2[C@@H]1O (stereo not given in full),inactive
6,C=C(C(=O)O)C1CCC2(C)CCC(O)C(C)(O)C2C1 (stereo not given),inactive
7,COc1cc(Br)c(Nc2nc(-c3c(C)nc4ncccn34)cs2)c(Br)c1,2.05 µM (active)
8,CC(=O)O[C@@H]1C[C@@H](OC(C)=O)C(C)(C)/C=C/[C@H](C)[C@H](OC(C)=O)[C@@]2(O)C[C@H](C)[C@H](OC(=O)c3ccccc3)[C@@H]2/C=C/1C,inactive
9,CC1(C)[C@@H](O)CC[C@]2(C)[C@H]3CC=C4[C@@H]5C[C@](C)(C(=O)O)CC[C@]5(C)CC[C@@]4(C)[C@]3(C)CC[C@@H]12,inactive
10,COc1ccc(C(=O)C2CCN(CC(=O)N(Cc3nc4c(c(=O)[nH]3)COCC4)CC3CC3)CC2)cc1,inactive
11,COC(=O)CCC(=O)OC[C@]1(C)CCC[C@@]2(C)C3CC[C@]4(C)C=CC3(CCC12)C4 (stereo not given in full),inactive
12,CC(C)CN(C[C@@H](O)[C@H](Cc1ccccc1)NC(=O)O[C@@H]1CO[C@H]2OCC[C@H]21)S(=O)(=O)c1ccc(N)cc1,inactive
13,CNC(=O)c1ccccc1Nc1cc(Nc2ccc(N3CCOCC3)cc2OC)ncc1C(F)(F)F,2.9 µM (active)
14,NCc1ccc(Nc2ncc(F)c(Nc3ccccc3)n2)cc1,4.09 µM (active)
15,CC(C)=CCC[C@](C)(O[C@@H]1O[C@H](CO)[C@@H](O)[C@H](O)[C@H]1O)[C@H]1CC[C@]2(C)[C@@H]1[C@H](O)CC1[C@@]3(C)CC[C@H](O)C(C)(C)C3[C@@H](O[C@@H]3O[C@H](CO)[C@@H](O)[C@H](O)[C@H]3O)C[C@]12C (stereo not given in full),inactive
16,Cc1ccc(C(=O)Nc2noc3ccccc23)cc1,inactive
17,CC1CC(=O)C2=C(CCC3(O)C(O)c4c(O)cccc4C(=O)C23O)C1 (stereo not given),inactive
18,CC[C@]12C=CCN3CC[C@@]4(c5cc([C@@]6(C(=O)OC)C[C@H]7C[C@@H](C(C)(F)F)CN(Cc8c6[nH]c6ccccc86)C7)c(OC)cc5N(C)[C@H]4[C@@](O)(C(=O)OC)[C@@H]1OC(C)=O)[C@@H]32,0.0879 µM (active)
19,C=C1CC[C@@H]2[C@](C)(CO[C@@H]3O[C@H](CO)[C@@H](O)[C@H](O)[C@H]3O)[C@H](O)CC[C@@]2(C)[C@@H]1C/C=C1/C(=O)OC[C@H]1O,inactive
20,CC12CCC(OC3OC(CO)C(O)C(OC4OC(CO)C(O)C(O)C4O)C3O)CC1CCC1C2CCC2(C)/C(=C3/COC(=O)C3)CCC12O (stereo not given),inactive

row,SMILES,Potency
1,CCC(Nc1ncnc2nc[nH]c12)c1nc2cccc(F)c2c(=O)n1-c1ccccc1 (stereo not given),0.461 µM (active)
2,Cc1cc(=O)oc2c(C=O)c(O)ccc12,16.3 µM (active)
3,CC1(C)CC[C@]2(C(=O)O)CC[C@]3(C)C(=CCC4[C@@]5(C)C[C@@H](O)[C@H](O)C(C)(C)C5CC[C@]43C)C2C1 (stereo not given in full),inactive
4,Nc1ncnc2c1ncn2CCNCCCCCO,inactive
5,C=C1C(=O)OC2/C=C(\CO)CC/C=C(\C=O)CC(OC(=O)CC(C)C)C12 (stereo not given),2.26 µM (active)
6,CC1(C)CC2C(O)c3cocc3CC(C)(O)C2C1 (stereo not given),inactive
7,CCCCNc1ccc(-c2ccc(CN3CCOCC3)cn2)c(NC2CCC(O)CC2)c1 (stereo not given),0.796 µM (active)
8,COc1ccc(C(O)C(C)OC2OC(CO)C(O)C(O)C2O)cc1 (stereo not given),inactive
9,COCCN1CCN(Cc2ccc(-c3n[nH]c4c3C(=O)c3c(NC(=O)NN5CCOCC5)cccc3-4)cc2)CC1,36.5 nM (active) and 52.5 nM (active)
10,Cc1ccc(Cc2c(C)nc3nc(SCC(=O)NCCN4CCNCC4)nn3c2C)cc1,inactive
11,CC1CCCCN1S(=O)(=O)c1ccc(N2CCCC2=O)cc1 (stereo not given),inactive
12,O=C(O)c1cn(C2CC2)c2cc(N3C[C@@H]4C[C@H]3CN4)c(F)cc2c1=O,inactive
13,C[C@@H]1O[C@@H](O[C@H]2[C@H](O)[C@@H](O)[C@H](OC3CCC4(C)C5CCC(C)(C(CO)OC6OC(CO)C(O)C(O)C6O)CC5=CCC4C3(C)C)O[C@@H]2CO)[C@H](O)[C@H](O)[C@H]1O (stereo not given in full),inactive
14,COC(=O)c1ccccc1O[C@@H]1O[C@H](CO)[C@@H](O)[C@H](O)[C@H]1O[C@@H]1O[C@@H](C)[C@H](O)[C@@H](O)[C@H]1O,inactive
15,CN(C)C/C=C/C(=O)Nc1cccc(C(=O)Nc2cccc(Nc3ncc(Cl)c(-c4c[nH]c5ccccc45)n3)c2)c1,72.8 nM (active) and 132 nM (active)
16,C=CC(=O)Nc1cccc(CN2C(=O)N(c3c(Cl)c(OC)cc(OC)c3Cl)Cc3cnc(NCCCCN(CC)CC)nc32)c1,2.58 µM (active)
17,CC1(C)CC[C@]2(C(=O)O)CC[C@]3(C)C(=CCC4[C@@]5(C)CC[C@H](O[C@@H]6O[C@H](CO)[C@@H](O)[C@H](O)[C@H]6O[C@@H]6O[C@H](CO)[C@@H](O)[C@H](O)[C@H]6O)[C@@](C)(CO)C5CC[C@]43C)[C@@H]2C1 (stereo not given in full),inactive
18,Cc1ccccc1-n1c([C@H](C)Nc2nc(N)nc3nc[nH]c23)nc2cccc(C)c2c1=O,0.411 µM (active)
19,COc1ccc(C2(O)c3ccccc3NC(=O)C2O)cc1 (stereo not given),inactive
20,C[C@@H]1C(=O)O[C@H]2[C@@H](O)C34[C@H]5C[C@@H](C(C)(C)C)C36[C@@H](OC(=O)[C@@H]6O)O[C@@]4(C(=O)O5)[C@@]12O (stereo not given in full),inactive

# Reference: PubChem BioAssay (NCATS)
